# Source: ChEMBL document CHEMBL3433997, “St. Jude Leishmania screening dataset” (2016)
# Tests used:
# Type in all cases: functional
# [1] = biological target: Solute carrier family 2, facilitated glucose transporter member 1 (Homo sapiens) (UniProt P11166); test: ST_JUDE_LEISH: Cytotoxicity at 2uM final concentration against transgenic Leishmania Mexicana promastigotes LmGLUT1 that are glucose transport deficient and complemented with the human glucose transporter GLUT1. Activity is measured by DNA content using SYBR green in vitro
# [2] = biological target: Hexose transporter 1 (Plasmodium falciparum) (UniProt O97467); test: ST_JUDE_LEISH: Cytotoxicity at 2uM final concentration against transgenic Leishmania Mexicana promastigotes LmPfHT that are glucose transport deficient and complemented with the Plasmodium falciparum hexose transporter. Activity is measured by DNA content using SYBR green in vitro
# [3] = biological target: Glucose transporter (Leishmania mexicana) (UniProt O61059); test: ST_JUDE_LEISH: Cytotoxicity at 2uM final concentration against transgenic Leishmania Mexicana promastigotes LmGT2 that are glucose transport deficient and complemented with the L. Mexicana glucose transporter 2. Activity is measured by DNA content using SYBR green in vitro
# Solute carrier family 2, facilitated glucose transporter member 1 (Homo sapiens), sequence (P11166 whole entry): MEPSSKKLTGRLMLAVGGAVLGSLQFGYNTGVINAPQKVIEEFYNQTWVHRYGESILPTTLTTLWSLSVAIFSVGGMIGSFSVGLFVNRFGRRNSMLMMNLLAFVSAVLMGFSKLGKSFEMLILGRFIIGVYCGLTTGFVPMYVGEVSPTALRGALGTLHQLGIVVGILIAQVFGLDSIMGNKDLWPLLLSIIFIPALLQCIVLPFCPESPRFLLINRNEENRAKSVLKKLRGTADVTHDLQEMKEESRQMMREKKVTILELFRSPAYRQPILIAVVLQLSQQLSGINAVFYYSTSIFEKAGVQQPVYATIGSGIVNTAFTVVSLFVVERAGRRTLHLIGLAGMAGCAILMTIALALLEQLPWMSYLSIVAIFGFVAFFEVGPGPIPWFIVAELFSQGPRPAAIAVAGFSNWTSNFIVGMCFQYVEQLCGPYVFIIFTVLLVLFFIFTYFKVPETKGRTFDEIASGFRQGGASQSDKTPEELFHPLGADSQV
SMILES,inhibition [1],inhibition [2],inhibition [3]
COc1ccccc1C1CCN(C2CCC(NC(=O)c3ccc4[nH]c(-c5ccc(C)cc5)nc4c3)CC2)CC1 (stereo not given),1.55%,3.38%,2.37%
Clc1ccc2c(NN=Cc3ccccc3)ccnc2c1,7.48%,6.89%,7.07%
O=C(O)CCSc1ncnc2[nH]cnc12,-2.53%,-2.15%,-2.15%
Cc1cc(-c2cccc(CNC3CCN(C)CC3)c2)ccc1S(=O)(=O)NC1CCC1,2.28%,1.62%,0.45%
COc1ccc(OCCON)cc1,7.35%,10.4%,8.87%
Clc1ccc2c(NN=Cc3cccnc3)ccnc2c1,6.14%,0.59%,5.48%
COc1cc2nc(N3CC(C)N(C(=O)Cc4ccc(-c5ccccc5)cc4)C(C)C3)nc(N)c2cc1OC (stereo not given),6.24%,5.22%,3.8%
Cc1cccc2nc(-c3cccc(-c4cccc(NC(=O)c5cccnc5Cl)c4)c3)[nH]c12,1.25%,2.51%,3.23%
CCOc1cc(C(=O)Nc2cccnc2)ccc1-c1nc2cc(Cl)c(Cl)cc2[nH]1,1.75%,0.16%,-0.85%
O=C(NNC(=O)c1ccc(CN2CCC(c3nc4ccccc4[nH]3)CC2)cc1)Nc1ccc(Oc2ccccc2)cc1,2.4%,2.34%,1.36%
Cc1cc(Nc2ccc(C)c(C)c2)n2nc(C)nc2n1,5.08%,5.03%,5.46%
CN(C)CC(=O)N(Cc1ccc(Cl)c(Cl)c1)Cc1csc(-c2ccc(CNCc3ccccc3)cc2)n1,3.28%,0.77%,0.35%
O=C(Nc1ccc(Cl)cc1)c1ccc(CN2CCCN(Cc3ccc(F)cc3)CC2)cc1,5.91%,1.23%,0.03%
O=C(/C=C/c1ccc(Cl)c(Cl)c1)NC1CCC(CN2CCC(c3cc4ccccc4[nH]3)CC2)CC1 (stereo not given),0.13%,2.67%,1.06%
CC(C)C[C@@H]1C(=O)N[C@H](C2Cc3ccccc3C2)C(=O)N1[C@@H](C(=O)O)c1ccc(F)cc1F,1.91%,2.13%,0.39%
O=C(NCCCCN1CCC(c2ccc(-c3ccco3)cc2)CC1)c1ccc(NC(=O)c2ccc(Cl)cc2)cc1,2.25%,2.49%,-0.22%
CCN(CC)CCc1ccc2c(=O)cc(CCc3cccc(F)c3F)n(CC(=O)N(C)Cc3ccc(-c4ccc(C(F)(F)F)cc4)cc3)c2c1,5.18%,5.23%,3.78%
CC1(C)NC(N)=NC(=N)N1OCCCOc1ccccc1Cl,8.95%,10%,12%
COc1cccc2sc(Nc3nc(-c4ccccn4)cs3)nc12,0.13%,1.96%,2.52%
Cc1cc2nc(-c3ccc(OCC(=O)NCc4ccc(C(C)(C)C)cc4)cc3)[nH]c2cc1C,6.86%,7.11%,6.35%
